Screen size: about 39,000 compounds; about 3,300 (8.5%) were called active. This excerpt belongs to a sample that is enriched for actives.

The assay deals with HepG2. In words: cytotoxicity call (relative viability < 0.9). The note with it: 10 µM.
In the case of `O=C1CN(S(=O)(=O)Cc2ccccc2)C[C@H]2[C@@H](c3ccc(C#Cc4cccc(F)c4)cc3)[C@@H](CO)N12`, the cytotoxicity call was “inactive”.
Turning to `CCOC(=O)Cc1c(C)[nH]c(=O)[nH]c1=O`, the cytotoxicity call is “inactive”.
For the molecule `C[C@@H]1CN([C@H](C)CO)C(=O)c2cccc(NC(=O)c3ccc(-c4nccs4)cc3)c2O[C@@H]1CN(C)Cc1ccc(C(=O)O)cc1`, the cytotoxicity call was “inactive”.
For the molecule `C[C@@H]1CN([C@H](C)CO)C(=O)c2cccc(NS(C)(=O)=O)c2O[C@@H]1CN(C)Cc1ccc2c(c1)OCO2`, the cytotoxicity call is “inactive”.
In the case of `C[C@H]1CN([C@@H](C)CO)S(=O)(=O)c2ccc(C#Cc3ccncc3)cc2O[C@@H]1CN(C)C(=O)Nc1ccc2c(c1)OCO2`, the cytotoxicity call was “active”.
Regarding `C[C@@H]1CCCCO[C@H](CN(C)C(=O)c2ccccc2)[C@@H](C)CN([C@H](C)CO)C(=O)c2cc(NS(=O)(=O)c3ccccc3)ccc2O1`, the cytotoxicity call was “inactive”.
`C[C@@H]1CN([C@H](C)CO)C(=O)c2cc(NC(=O)Nc3ccc(C(F)(F)F)cc3)ccc2O[C@@H](C)CCCCO[C@H]1CN(C)C(=O)Nc1ccc(C(F)(F)F)cc1`: the cytotoxicity call was “active”.
`CN(C)CCOc1c(Br)cc(/C=C/C(=O)NCCCOc2c(Br)cc(CCN(C)C)cc2Br)cc1Br`: the cytotoxicity call is “active”.
In the case of `C[C@H](CO)N1C[C@H](C)[C@H](CN(C)C(=O)Nc2ccc3c(c2)OCO3)Oc2ccc(NS(C)(=O)=O)cc2CC1=O`, the cytotoxicity call is “inactive”.
For the molecule `COCC(=O)Nc1ccc2c(c1)C(=O)N(C)C[C@H](OC)[C@@H](C)CN(C(=O)Cc1ccccn1)[C@@H](C)CO2`, the cytotoxicity call is “inactive”.
The same measure for `C[C@@H]1CN([C@@H](C)CO)C(=O)Cc2cc(NS(=O)(=O)c3ccc(F)cc3)ccc2O[C@@H]1CN(C)S(=O)(=O)c1cn(C)cn1`: “inactive”; for `O=c1[nH]c2cc(C(F)(F)F)c(N3CCOCC3)cc2n(CP(=O)(O)O)c1=O`: “inactive”; for `C[C@@H]1CN([C@@H](C)CO)C(=O)c2cc(NC(=O)Nc3ccc(F)cc3)ccc2O[C@@H]1CN(C)C(=O)Nc1ccc(C(F)(F)F)cc1`: “inactive”.
Take `C[C@H]1COC(=O)[C@@H](Cc2ccc(F)cc2)CC=CC[C@@H](CC(=O)N[C@H](CO)Cc2ccccc2)C(=O)N1`: the cytotoxicity call was “inactive”.
Turning to `COc1ccc(S(=O)(=O)N(C)C[C@@H]2OCCCC[C@H](C)Oc3ccc(NC(=O)Nc4c(C)noc4C)cc3C(=O)N([C@@H](C)CO)C[C@@H]2C)cc1`, the cytotoxicity call is “inactive”.
For `C[C@H](CO)N1C[C@H](C)[C@H](CN(C)CC2CC2)OCCCC[C@H](C)Oc2ccc(NC(=O)Nc3ccc4c(c3)OCO4)cc2C1=O`, the cytotoxicity call is “inactive”.
Take `C[C@H]1CN([C@@H](C)CO)C(=O)c2cccc(NC(=O)c3ccc(-c4nccs4)cc3)c2O[C@@H]1CN(C)C(=O)Nc1ccc(F)cc1`: the cytotoxicity call is “inactive”.
In the case of `C[C@H]1CN([C@@H](C)CO)C(=O)c2ccccc2-c2ccccc2CO[C@H]1CN(C)C(=O)Nc1cccc(F)c1`, the cytotoxicity call was “inactive”.
`Cc1noc(C)c1NC(=O)N(C)C[C@@H]1Oc2c(NC(=O)NC(C)C)cccc2C(=O)N([C@H](C)CO)C[C@@H]1C`: the cytotoxicity call was “inactive”.
For `N=C(N=C(N)N)Nc1cccc(Cl)c1`, the cytotoxicity call is “inactive”.
On to `COc1cccc(-c2ccc3c(c2)O[C@@H](CN(C)Cc2cncnc2)[C@@H](C)CN([C@@H](C)CO)S3(=O)=O)c1`, for which the cytotoxicity call is “inactive”.
Then `Cc1noc(C)c1NC(=O)N(C)C[C@@H]1Oc2c(NC(=O)c3ccc(-c4nccs4)cc3)cccc2C(=O)N([C@@H](C)CO)C[C@@H]1C`, with “inactive”; and `C[C@H]1CN([C@@H](C)CO)C(=O)Cc2cc(NC(=O)CCCCCC(=O)Nc3ccccc3N)ccc2O[C@H]1CN(C)C(=O)Nc1cccc2ccccc12`, with “inactive”; and `C[C@H](CO)N1C[C@H](C)[C@H](CN(C)Cc2ccc(C(F)(F)F)cc2)OCc2ccccc2-c2c(n(C)c3ccccc23)C1=O`, with “inactive”.
In the case of `COc1ccccc1NC(=O)N(C)C[C@H]1Oc2ncc(C#CCN(C)C)cc2C(=O)N([C@H](C)CO)C[C@H]1C`, the cytotoxicity call was “inactive”.
Then `C[C@H](CO)N1C[C@H](C)[C@@H](CN(C)Cc2ccc(C(=O)Nc3ccccc3N)cc2)Oc2ccc(NC(=O)NC3CCCCC3)cc2CC1=O`, with “inactive”.
Then `C[C@@H]1CN([C@H](C)CO)C(=O)c2cccc(NS(=O)(=O)c3cccs3)c2O[C@@H]1CN(C)S(=O)(=O)c1cn(C)cn1`, with “inactive”; and `COc1ccc(-c2cn(CCNC(=O)[C@@H](NS(=O)(=O)c3ccc(C)cc3)C(C)C)nn2)cc1OC`, with “inactive”; and `C[C@H]1CN([C@@H](C)CO)C(=O)c2cc(C3=CCCC3)cnc2O[C@H]1CN(C)C(=O)Nc1ccc(C(F)(F)F)cc1`, with “active”.
For the molecule `COc1ccc(CN(C)C[C@@H]2Oc3ccc(NC(=O)Nc4cccc5ccccc45)cc3C(=O)N([C@@H](C)CO)C[C@@H]2C)cc1`, the cytotoxicity call is “inactive”.
For `NCc1c[nH]nc1-c1ccccc1`, the cytotoxicity call is “inactive”.
`C[C@@H]1CCCCO[C@@H](CN(C)C(=O)Nc2ccccc2)[C@@H](C)CN([C@H](C)CO)C(=O)c2cc(NC(=O)Nc3ccc(C(F)(F)F)cc3)ccc2O1`: the cytotoxicity call is “active”.
The same measure for `CC(C)CC#Cc1ccc2c(c1)O[C@H](CN(C)S(=O)(=O)c1ccc(F)cc1)[C@@H](C)CN([C@@H](C)CO)S2(=O)=O`: “inactive”; for `C[C@@H]1CN([C@H](C)CO)C(=O)c2cccc(NS(=O)(=O)c3cccs3)c2O[C@H]1CN(C)C(=O)Nc1cccc2ccccc12`: “inactive”.
Regarding `CO[C@@H]1CN(C)C(=O)c2ccc(NC(=O)CC(F)(F)F)cc2OC[C@@H](C)N(C(=O)C2CCOCC2)C[C@@H]1C`, the cytotoxicity call was “inactive”.
For the molecule `C[C@@H]1CCCCO[C@H](CN(C)S(=O)(=O)c2cccs2)[C@@H](C)CN([C@H](C)CO)C(=O)c2cc(NC(=O)Nc3cccc4ccccc34)ccc2O1`, the cytotoxicity call was “inactive”.
For `C[C@@H]1CN([C@@H](C)CO)C(=O)c2cccc(NC(=O)C3CCOCC3)c2O[C@@H]1CN(C)S(=O)(=O)c1ccc(F)cc1`, the cytotoxicity call is “inactive”.
Turning to `C[C@H]1CCCCO[C@@H](CN(C)C(=O)Nc2ccc(C(F)(F)F)cc2)[C@@H](C)CN([C@@H](C)CO)C(=O)c2cc(NS(=O)(=O)c3ccccc3)ccc2O1`, the cytotoxicity call was “active”.
As for `C[C@H]1CN([C@@H](C)CO)S(=O)(=O)c2ccc(C#CC3CC3)cc2O[C@@H]1CN(C)Cc1cccc(F)c1`, the cytotoxicity call is “inactive”.
Then `C[C@H]1CN([C@@H](C)CO)C(=O)c2cc(C#Cc3ccncc3)cnc2O[C@H]1CN(C)C(=O)c1ccccc1F`, with “inactive”.
For the molecule `CN(C)C(=O)CN1C[C@]23CN(Cc4cnn(C)c4)C[C@@H](C[C@@H]2S1(=O)=O)O3`, the cytotoxicity call is “inactive”.
Take `CNC(=O)c1c(F)cccc1Nc1nc(Nc2cc3c(cc2OC)CCN3C(=O)CN(C)C)nc2[nH]ccc12`: the cytotoxicity call was “active”.
The same measure for `Cc1noc(C)c1NC(=O)Nc1ccc2c(c1)C(=O)N([C@H](C)CO)C[C@H](C)[C@H](CN(C)S(=O)(=O)c1cccs1)OCCCC[C@@H](C)O2`: “inactive”.
Consider `CC(=O)O[C@@H](C)C[N+](C)(C)C`, for which the cytotoxicity call was “inactive”.
For the molecule `C[C@@H]1CCCCO[C@@H](CN(C)C(=O)NC2CCCCC2)[C@@H](C)CN([C@H](C)CO)C(=O)c2cc(NC(=O)NC3CCCCC3)ccc2O1`, the cytotoxicity call is “inactive”.
Take `Cc1ccc(S(=O)(=O)Nc2ccc3c(c2)C(=O)N([C@@H](C)CO)C[C@H](C)[C@H](CN(C)Cc2ccc4c(c2)OCO4)OCCCC[C@H](C)O3)cc1`: the cytotoxicity call was “inactive”.
`COc1c(N2CCNC(C)C2)c(F)cc2c(=O)c(C(=O)O)cn(C3CC3)c12` (stereo not given): the cytotoxicity call is “active”.
Then `C[C@H](CO)N1C[C@H](C)[C@@H](CN(C)Cc2ccc(C(=O)Nc3ccccc3N)cc2)Oc2ccc(NC(=O)Cc3cn(C)c4ccccc34)cc2CC1=O`, with “inactive”; and `C[C@H](CO)N1C[C@H](C)[C@H](CN(C)S(C)(=O)=O)Oc2ccc(NC(=O)c3ccncc3)cc2CC1=O`, with “inactive”.
The same measure for `Cc1ccc(S(=O)(=O)Nc2ccc3c(c2)C(=O)N([C@H](C)CO)C[C@H](C)[C@@H](CN(C)Cc2ccc(Cl)c(Cl)c2)O3)cc1`: “active”.

For the origin of these results see the antibiotic and cytotoxicity screens of Wong et al. (2023).
